Structures can show the parent of a compound that is named as a salt. Values without a mark were called inactive.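 The calls were made as follows: for the amine columns active = adjusted P below 0.05 in both replicates with a change the same way and a mean fold change under 0.8 or over 1.25; inactive = the rest.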

For this assay, the system named is Clostridium sporogenes DSM 1664. Nature of the assay: fold change of Tryptamine concentration vs plate DMSO controls (fold change (ratio)); higher = more amine produced, active = hit call of the paper (significant change in both replicates, either direction). The note with it: incubation time: 27 h, anaerobic, 37 °C. In short, it runs like this: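 Amines were quantified by LC–triple-quadrupole MS in dynamic MRM mode against external calibration curves, with drift correction within each batch. The samples were whole anaerobic mGAM cultures of four gut bacterial strains, grown for 27 h at 37 °C in 80 µL wells and extracted with cold acetonitrile/methanol with 0.1% formic acid, then centrifuged. Values are reported as fold change over DMSO controls on the same plate. The mean of 2 biological replicates is given.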
As to `CC#C[C@]1(O)CC[C@H]2[C@@H]3CCC4=CC(=O)CCC4=C3[C@@H](c3ccc(N(C)C)cc3)C[C@@]21C` [Mifepristone] (20 µM), the “fold change of Tryptamine concentration” value was 0.911. Then `C[C@]12CC[C@@H]3c4ccc(O)cc4CC[C@H]3[C@@H]1CCC2=O` [Estrone] (20 µM), with 1.06. `O=C(O)c1cccnc1Nc1cccc(C(F)(F)F)c1` [Niflumic acid] (20 µM): the “fold change of Tryptamine concentration” value is 1.04. For the molecule `OCCN1CCN(CCCN2c3ccccc3C=Cc3ccccc32)CC1` [Opipramol dihydrochloride] (20 µM), the “fold change of Tryptamine concentration” value was 1.07. Then `COCC1=C(C(=O)OC(C)OC(=O)OC(C)C)N2C(=O)[C@@H](NC(=O)/C(=N\OC)c3csc(N)n3)[C@H]2SC1` (some centres undefined) [Cefpodoxime proxetil] (20 µM), with 0.946. Then `CN(CCOc1ccc(CC2SC(=O)NC2=O)cc1)c1ccccn1` (centres undefined) [Rosiglitazone hydrochloride] (20 µM), with 1.06; and `CC(C(=O)O)c1ccc(-c2ccccc2)c(F)c1` (centres undefined) [Flurbiprofen] (20 µM), with 1.02.

`CCCCc1oc2ccc(NS(C)(=O)=O)cc2c1C(=O)c1ccc(OCCCN(CCCC)CCCC)cc1` [Dronedarone hydrochloride] (20 µM): the “fold change of Tryptamine concentration” value was 0.925. As for `O=C(COc1ccc(Cl)cc1)N1CCN(Cc2ccc3c(c2)OCO3)CC1` [Fipexide hydrochloride] (20 µM), the “fold change of Tryptamine concentration” value was 0.943. As to `CCCCCCCCCCCCCCCC[N+](C)(C)CCN(Cc1ccc(OC)cc1)c1ncccn1` [Thonzonium bromide] (20 µM), the “fold change of Tryptamine concentration” value is 0.673 (active). Regarding `C#C[C@]1(O)CC[C@H]2[C@@H]3CCc4cc(OC)ccc4[C@H]3CC[C@@]21C` [Mestranol] (20 µM), the “fold change of Tryptamine concentration” value is 1.04. As to `OC(CCN1CCCCC1)(c1ccccc1)C1CCCCC1` (centres undefined) [Trihexyphenidyl-D,L hydrochloride] (20 µM), the “fold change of Tryptamine concentration” value is 1.01. Turning to `O=C(Cn1cnnn1)N[C@@H]1C(=O)N2C(C(=O)O)=C(CSc3nncs3)CS[C@H]12` [Ceftezole] (20 µM), the “fold change of Tryptamine concentration” value is 0.0131 (active).

With `CCOc1ccc(NC(N)=O)cc1` [(4-Ethoxyphenyl)urea] (50 µM), the “fold change of Tryptamine concentration” value is 0.979. In the case of `NC(=O)c1ncn([C@@H]2O[C@H](CO)[C@@H](O)[C@H]2O)n1` [Ribavirin] (20 µM), the “fold change of Tryptamine concentration” value is 1.01. For the molecule `CC1(C)S[C@@H]2[C@H](NC(=O)C(C(=O)O)c3ccccc3)C(=O)N2[C@H]1C(=O)O` (some centres undefined) [Carbenicillin disodium salt] (20 µM), the “fold change of Tryptamine concentration” value was 0.0162 (active). With `O=C(c1ccccc1)c1ccc2n1CCC2C(=O)O` (centres undefined) [Ketorolac tromethamine] (20 µM), the “fold change of Tryptamine concentration” value was 1.08. Turning to `CN(C(=O)CN(CCO)CC(=O)N(C)C(C)(C)Cc1ccccc1)C(C)(C)Cc1ccccc1` [Oxethazaine] (20 µM), the “fold change of Tryptamine concentration” value was 0.918. Consider `CCOC(=O)[C@H](CCc1ccccc1)N[C@@H](C)C(=O)N1Cc2ccccc2C[C@H]1C(=O)O` [Quinapril hydrochloride] (20 µM), for which the “fold change of Tryptamine concentration” value was 1.07. Regarding `CC[N+]1(CC)CCC(=C(c2ccccc2)c2ccccc2)C1C` (centres undefined) [Prifinium Bromide] (20 µM), the “fold change of Tryptamine concentration” value was 1.02. With `O=P(O)(O)C(Cl)(Cl)P(=O)(O)O` [Clodronate disodium] (20 µM), the “fold change of Tryptamine concentration” value is 0.973. `CCOC(=O)[C@@](C)(N)Cc1ccc(O)c(O)c1` [Methyldopate hydrochloride] (20 µM): the “fold change of Tryptamine concentration” value was 1.04. Take `O=C(NCCO[N+](=O)[O-])c1cccnc1` [Nicorandil] (20 µM): the “fold change of Tryptamine concentration” value was 1.04. Take `CN1CCN(c2c(F)cc3c(=O)c(C(=O)O)cn(CCF)c3c2F)CC1` [Fleroxacin] (20 µM): the “fold change of Tryptamine concentration” value is 0.0453 (active).

`Cn1c(=O)c2c(ncn2CC(=O)O)n(C)c1=O` [Acefylline] (20 µM): the “fold change of Tryptamine concentration” value was 0.971. Consider `CC(=O)[C@H]1CC[C@H]2[C@@H]3C[C@H](C)C4=CC(=O)CC[C@]4(C)[C@H]3[C@@H](O)C[C@]12C` [Medrysone] (20 µM), for which the “fold change of Tryptamine concentration” value was 1.03. `C=C1c2c(Cl)ccc(O)c2C(O)=C2C(=O)[C@]3(O)C(O)=C(C(N)=O)C(=O)[C@@H](N(C)C)[C@@H]3[C@@H](O)[C@H]12.O=C(O)c1cc(S(=O)(=O)O)ccc1O` [Meclocycline sulfosalicylate] (20 µM): the “fold change of Tryptamine concentration” value was 0.0133 (active). Regarding `N[C@@H](CSCCCO)C(=O)O` [Fudosteine] (20 µM), the “fold change of Tryptamine concentration” value was 0.939.

For `CC1=C(C(=O)O)N2C(=O)[C@@H](NC(=O)[C@H](N)C3=CCC=CC3)[C@H]2SC1` [Cephradine monohydrate] (20 µM), the “fold change of Tryptamine concentration” value is 1.04. Then `Nc1ncnc2c1ncn2[C@@H]1O[C@H](CO)[C@@H](O)[C@@H]1O` [Vidarabine] (20 µM), with 0.947; and `CC(C)(CO)[C@@H](O)C(=O)NCCC(=O)NCCSSCCNC(=O)CCNC(=O)[C@H](O)C(C)(C)CO` [D-Pantethine] (20 µM), with 1.03; and `CC(=O)SCC(Cc1ccccc1)C(=O)NCC(=O)OCc1ccccc1` (centres undefined) [Racecadotril] (20 µM), with 0.941. For the molecule `O=C(CCCN1CCN(c2ccccn2)CC1)c1ccc(F)cc1` [Azaperone] (20 µM), the “fold change of Tryptamine concentration” value was 1.14. Then `C[C@H](NCc1ccc(OCc2cccc(F)c2)cc1)C(N)=O` [Safinamide] (20 µM), with 1.03. Then `CCCC(=O)N1CCCN(c2nc(N)c3cc(OC)c(OC)cc3n2)CC1` [Bunazosin hydrochloride] (20 µM), with 1.02; and `Cc1ccc2c(c1)c1c3n2CCNC3CCC1` (centres undefined) [Pirlindole mesylate] (20 µM), with 0.987; and `CC(C)(C)NC(=O)[C@@H]1CN(Cc2cccnc2)CCN1C[C@@H](O)C[C@@H](Cc1ccccc1)C(=O)N[C@H]1c2ccccc2C[C@H]1O` [Indinavir sulfate] (20 µM), with 1.04. On to `COc1cc(Nc2c(C#N)cnc3cc(OCCCN4CCN(C)CC4)c(OC)cc23)c(Cl)cc1Cl` [Bosutinib] (20 µM), for which the “fold change of Tryptamine concentration” value is 0.96. With `O=C1[C@H](CC[C@H](O)c2ccc(F)cc2)[C@@H](c2ccc(O)cc2)N1c1ccc(F)cc1` [Ezetimibe] (20 µM), the “fold change of Tryptamine concentration” value is 0.796.

These data come from the supplement of paper PMC12494721.
